The results in this text go back to ChEMBL document CHEMBL1157539, “Thousands of chemical starting points for antimalarial lead identification” (Nature, 2010).

What all share (type): functional
Assay [1] relates to Plasmodium falciparum. Description: GSK_TCMDC: Inhibition of Plasmodium falciparum 3D7 in whole red blood cells, using parasite LDH activity as an index of growth. Test compounds present at 2uM.
In assay [2] the test system is Plasmodium falciparum. Description: GSK_TCMDC: Inhibition of Plasmodium falciparum Dd2 in whole red blood cells, using parasite LDH activity as an index of growth. Test compounds present at 2uM.
A further assay has as its system HepG2. Description: GSK_TCMDC: Percent inhibition of human HepG2 cell line. Test compounds present at 10uM.

Usually Inhibition stands for the percentage by which the read-out fell short of the control. `CS(=O)(=O)CCNCc1nc(-c2ccc3c(Nc4ccc(F)c(O)c4)ccnc3c2)cs1`: the values for the Inhibition in the assay with Plasmodium falciparum [1], with Plasmodium falciparum [2] and in the assay with HepG2 were 95%, 84% and 0%, respectively.

For the compound `c1ccc(CNc2nc(NCCc3c[nH]cn3)nc(NCc3cccc4ccccc34)n2)cc1`, the results for the Inhibition in the assay on Plasmodium falciparum [1], with Plasmodium falciparum [2] and with HepG2 were 91%, 1% and 9%, respectively.

Take `COc1cc2nc(NCC3CCCCC3)nc(NCc3ccccc3)c2cc1OC`: the Inhibition in the assay with Plasmodium falciparum [1] was determined as 100%; in the assay with Plasmodium falciparum [2] it was 100%; with HepG2, 18%.

Take `Cc1cc(C)c2nc(N3CCC(C(=O)NCCCN4CCC(N5CCCCC5)CC4)CC3)sc2c1`: the results for the Inhibition in the assay on Plasmodium falciparum [1], in the assay on Plasmodium falciparum [2] and with HepG2 were 99%, 34% and 99%, respectively.

In the case of `COc1cccc2cc(C(=O)N[C@@H](CC(C)C)C(=O)N[C@H](C=NN3CC(=O)NC3=O)CC(C)C)oc12`, the Inhibition worked out at 86% with Plasmodium falciparum [1], 64% with Plasmodium falciparum [2] and 3% in the assay with HepG2.

In the case of `COc1ccc(NC(=O)c2ccc(OCCCCCCCOc3ccc(C(=O)Nc4ccc(OC)c(N5CCN(C)CC5)c4)cc3)cc2)cc1N1CCN(C)CC1.O=C(O)C(=O)O`, the Inhibition with Plasmodium falciparum [1] was 96%; in the assay with Plasmodium falciparum [2], 91%; with HepG2 it was 98%.

Consider `O=C(Nc1ccc2c(c1)CCN2C1CCN(Cc2cccc(C(F)(F)F)c2)C1)c1ccco1` (centres undefined), for which the Inhibition was found to be 95% in the assay on Plasmodium falciparum [1], 92% with Plasmodium falciparum [2] and 4% in the assay on HepG2.

On to `Cc1cc(N[C@@H](CC(C)C)C(=O)NCc2cccc(F)c2)nc(NCCc2ccccc2)n1.O=C(O)C(F)(F)F`, for which the Inhibition is recorded as 88% in the assay with Plasmodium falciparum [1], 33% with Plasmodium falciparum [2] and 6% in the assay with HepG2.

As for `CCCC(C)Nc1nc(C)cc(NCCC(=O)Nc2ccc(OC)cc2)n1.O=C(O)C(F)(F)F` (centres undefined), the Inhibition in the assay on Plasmodium falciparum [1] was 97%; with Plasmodium falciparum [2] it was 2%; with HepG2, 12%.

In the case of `Cc1ccc(Nc2nccc(Nc3ccc4c(C)n[nH]c4c3)n2)cc1F.Cl`, the figures for the Inhibition in the assay on Plasmodium falciparum [1], in the assay with Plasmodium falciparum [2] and in the assay with HepG2 were 95%, 1% and 6%, respectively.

As to `Cl.O=C1CSc2ccc(CNC3CCN(CCc4c(F)cnc5ccc(F)cc45)CC3)nc2N1`, the Inhibition is given as 97% with Plasmodium falciparum [1], 16% in the assay on Plasmodium falciparum [2] and 13% in the assay on HepG2.

In the case of `O=C(Cc1c[nH]cn1)Nc1ccc(-c2cccc(-c3nc4cc(C(F)(F)F)ccc4[nH]3)c2)cc1`, the Inhibition with Plasmodium falciparum [1] stood at 100%; with Plasmodium falciparum [2] it was 95%; in the assay on HepG2, 20%.

For the compound `Cc1cccc(CN2CCC(CNC(=O)c3cc4c(-c5ccccc5F)nn(C)c4s3)CC2)c1`, the results for the Inhibition in the assay on Plasmodium falciparum [1], in the assay on Plasmodium falciparum [2] and with HepG2 were 85%, 15% and 18%, respectively.

In the case of `Cc1cc(C)c(-c2n[nH]c3c2C(c2cccc(Cl)c2)N(Cc2ccco2)C3=O)c(O)c1` (centres undefined), the results for the Inhibition with Plasmodium falciparum [1], with Plasmodium falciparum [2] and with HepG2 were 96%, 89% and 0%, respectively.

Turning to `COc1cc(Nc2nccc(N3CCC(NC(=O)c4cccc(NC(C)=O)c4)C3)n2)cc(OC)c1OC` (centres undefined), the Inhibition with Plasmodium falciparum [1] is recorded as 98%; in the assay with Plasmodium falciparum [2], 68%; with HepG2, 9%.

On to `CCC(C)CN1CCN(c2ccc(NC(=O)c3cccs3)cc2)CC1C.O=C(O)C(F)(F)F` (centres undefined), for which the Inhibition in the assay with Plasmodium falciparum [1] came to 94%; with Plasmodium falciparum [2] it was 94%; in the assay with HepG2, 0%.

On to `CN1CCC(N(C)C(=O)C=Cc2cn(-c3ccccc3)nc2-c2cc3ccccc3o2)CC1.Cl`, for which the Inhibition with Plasmodium falciparum [1] is recorded as 92%; in the assay with Plasmodium falciparum [2], 5%; with HepG2 it was 38%.

As to `CC(C)C[C@H](NC(=O)c1cc2ccccc2s1)C(=O)N[C@H]1CCN(Cc2ccc(OC[C@@H]3CCCN3C)c(Cl)c2)C1.O=C(O)C(F)(F)F`, the Inhibition in the assay on Plasmodium falciparum [1] amounted to 100%; in the assay on Plasmodium falciparum [2] it was 81%; in the assay on HepG2, 83%.

With `O=C(Nc1ccc(Cl)cc1)Nc1cccc(-c2cccc(-c3nc4cc(F)ccc4[nH]3)c2)c1`, the Inhibition in the assay with Plasmodium falciparum [1] is given as 100%; in the assay on Plasmodium falciparum [2], 84%; in the assay on HepG2, 79%.

In the case of `CCCCCCNc1cc(C)nc2ccc(OC)cc12.Cl`, the Inhibition in the assay on Plasmodium falciparum [1] stood at 100%; in the assay with Plasmodium falciparum [2], 94%; with HepG2, 19%.

Consider `COc1ccc(C(=O)NC(c2ccc(Cl)cc2Cl)c2cc(Cl)c3cccnc3c2O)cc1` (centres undefined), for which the results for the Inhibition in the assay on Plasmodium falciparum [1], in the assay on Plasmodium falciparum [2] and in the assay on HepG2 were 84%, 48% and 46%, respectively.

Turning to `Cc1cc(NC2CCCC2)nc(Nc2ccccc2F)n1`, the values for the Inhibition with Plasmodium falciparum [1], in the assay with Plasmodium falciparum [2] and in the assay on HepG2 were 97%, 53% and 24%, respectively.

On to `CC1CN(c2cnn(Cc3ccc(NC(=O)Nc4cccc(C(F)(F)F)c4)cc3)c(=O)c2Cl)CC(C)N1.O=C(O)C(F)(F)F` (centres undefined), for which the Inhibition in the assay on Plasmodium falciparum [1] was 86%; in the assay with Plasmodium falciparum [2], 31%; with HepG2 it was 0%.

Take `O=c1cc(NCCCNCc2cc(C(F)(F)F)ccc2F)[nH]c2ccccc12`: the Inhibition with Plasmodium falciparum [1] was determined as 94%; in the assay on Plasmodium falciparum [2], 43%; with HepG2, 0%.

Turning to `O=C(O)c1cccc2c(-c3ccncc3)cccc12`, the Inhibition worked out at 97% in the assay with Plasmodium falciparum [1], 1% in the assay on Plasmodium falciparum [2] and 29% with HepG2.

Consider `O=C(Nc1ccc2c(c1)CCN2C1CCN(Cc2ccc(O)cc2)C1)c1ccco1` (centres undefined), for which the figures for the Inhibition in the assay on Plasmodium falciparum [1], in the assay on Plasmodium falciparum [2] and in the assay with HepG2 were 97%, 63% and 0%, respectively.

As to `Cc1cccc2nc(-c3ccc(-c4ccc(NC(=O)NCc5ccc(F)cc5)cc4)cc3)[nH]c12`, the values for the Inhibition with Plasmodium falciparum [1], in the assay with Plasmodium falciparum [2] and in the assay with HepG2 were 100%, 99% and 70%, respectively.

With `CCCCc1cc(NCc2ccncc2)nc(Nc2cccc(OC)c2)n1`, the Inhibition in the assay on Plasmodium falciparum [1] is reported as 100%; in the assay with Plasmodium falciparum [2], 56%; in the assay with HepG2 it was 41%.
